IL1B secr inh: inflammasome signaling inhibition, IL-1 beta readout. THP-1 LPS/ATP IL-1B secretion, AlphaLISA, 16 h; active compounds read low. activity change, % at 57.5 µM. 360,000 tested, 4.7% active. AID 743279; in the data active means activity change below about -50%; inconclusive means mostly about -30% to -49%
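Secreted IL-1B measured by AlphaLISA bead assay after 16 h compound exposure of THP-1 cells; compounds (final up to 57.5 uM) added 1 h before LPS (250 ng/mL) and ATP (1.25 mM) stimulation; lower signal means less secretion.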
RORgamma inh: ROR gamma (mouse) transcription inhibition | 310,000 tested, 5.4% active | P51450 | Potency, µM (highest dose often 53.6 µM), without a hit: at the highest dose activity change, negative = inhibition, most hits filed as inhibitors | Drosophila S2 Gal4-RORgamma UAS-luciferase reporter, 20 h | AID 2551; further: potency means the concentration at half of the fitted maximal effect; nearly all actives have a fitted effect of over 60% in size
Target sequence (P51450 whole entry, looked up, the tested form may be a part): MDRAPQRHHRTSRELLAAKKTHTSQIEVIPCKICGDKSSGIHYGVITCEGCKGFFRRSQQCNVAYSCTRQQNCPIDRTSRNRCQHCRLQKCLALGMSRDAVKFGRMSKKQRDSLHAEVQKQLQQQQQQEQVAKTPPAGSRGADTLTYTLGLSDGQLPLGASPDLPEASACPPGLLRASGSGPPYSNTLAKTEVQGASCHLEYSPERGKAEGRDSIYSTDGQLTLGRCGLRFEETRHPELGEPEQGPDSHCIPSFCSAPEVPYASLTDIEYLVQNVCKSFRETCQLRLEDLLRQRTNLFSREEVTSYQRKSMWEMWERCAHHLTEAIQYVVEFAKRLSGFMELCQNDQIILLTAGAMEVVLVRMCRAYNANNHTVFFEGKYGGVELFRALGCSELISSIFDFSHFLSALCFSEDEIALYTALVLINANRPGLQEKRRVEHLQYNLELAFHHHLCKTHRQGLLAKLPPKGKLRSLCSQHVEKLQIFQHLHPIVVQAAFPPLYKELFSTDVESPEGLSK
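In this cell-based reporter format, copper sulfate (700 uM final) drives Gal4–ROR gamma fusion expression from a metallothionein promoter in Drosophila Schneider cells; compounds preincubated 1 hr, reporter read after 20 hr at ambient temperature.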
TDP1 cell CPT: growth inhibition of DT40 Tdp1-/-;hTDP1 cells with camptothecin (screen for TDP1 inhibitors); chicken DT40 Tdp1-/-;hTDP1 cells + 20 nM CPT, ATP luminescence, 48 h; Potency, µM (series often up to 46.2 µM), for the others: at the top dose activity change, negative = growth inhibition, most hits filed as inhibitors; 420,000 tested, 12% active; AID 686979; further: potency means the concentration at half of the fitted maximal effect; nearly all actives have a fitted effect of over 55% in size
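Cell growth measured by CellTiter-Glo luminescence after a minimum 48 h, 37 C compound exposure with 20 nM CPT in Tdp1-knockout DT40 cells stably expressing hTDP1, seeded 400/well; qHTS titration format.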
ELG1 DNA repair: ELG1-dependent DNA repair inhibition; 330,000 tested, 2.3% active; Potency, µM (highest dose often 46.1 µM), for inactives: at the highest dose activity change, negative = inhibition, actives largely listed as inhibitors; HEK293T ELG1-luciferase reporter, luminescence, 16 h; DNA damage induced by 5-fluorouridine; further: potency means the concentration at half of the fitted maximal effect; nearly all actives have a fitted effect of over 55% in size
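HEK293T cells expressing luciferase-tagged ELG1 (2,000/well) received 5-Fluorouridine plus compound or DMSO for 16 hr at 37 °C. Luciferase was read by ONE-Glo luminescence after 30 min at room temperature.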
TDP1 cell noCPT: qHTS for Inhibitors of human tyrosyl-DNA phosphodiesterase 1 (TDP1): qHTS in cells in absence of CPT | DT40 Tdp1-/- hTDP1 cells, no CPT, ATP luminescence, 48 h | AID 686978, 2013 | 420,000 tested, 15% active | Potency, µM (top dose mostly 46.2 µM), without a hit: top-dose activity change, negative = growth inhibition, usual class: inhibitors; further: potency means the concentration at half of the fitted maximal effect; nearly all actives have a fitted effect of over 55% in size
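Luminescent ATP content (CellTiter-Glo) served as the growth readout. Knockout chicken DT40 cells expressing human TDP1 were exposed to compounds without camptothecin for a minimum 48 hr at 37 °C.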
VP16 counter: counter-screen for ROR gamma inhibitors: Gal4-VP16 reporter; Drosophila S2 Gal4-VP16 UAS-luciferase, luminescence, 20 h; Potency, µM (highest dose often 53.6 µM), inactives show at the highest dose activity, negative = inhibition, actives largely listed as inhibitors; 310,000 tested, 3.5% active; AID 2546;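 further: Gal4-VP16 expression switched on by copper sulfate through the metallothionein promoter; potency means the concentration at half of the fitted maximal effect; nearly all actives have a fitted effect of over 50% in size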
The depositor's hits bear a star; ? = inconclusive; / = no result given; [ ] = another dose, or the depositor's remark. In the library only some 21% were active in any assay of this set; here they are far more common. Unless noted, the call rests on the fitted dose curve; in most records, active means well fitted curve in the direction sought with a large enough effect; inconclusive means small, poorly fitted or top-dose-only effect, or another doubt; inactive means no such curve, though single readings can be large; an effect the other way counts as inactive or inconclusive. On the % scale 0 is the no-effect control and ±100 the full control effect.

SMILES	IL1B secr inh	RORgamma inh	TDP1 cell CPT	ELG1 DNA repair	TDP1 cell noCPT	VP16 counter
COC(=O)N[C@@H]1C[C@H]2[C@@H]3CC[C@H]4C[C@@H](OC)CC[C@]4(C)[C@H]3CC[C@]12C	50.6	/	?	11.6%	?	/
CCOC(=O)N1CCN(S(=O)(=O)N2CCCC(C(=O)NC(C)c3ccccc3)C2)CC1 (stereo not drawn)	2.3	13.9%	-23.8%	-11.6%	-3.6%	-2.2%
Cc1ccc(S(=O)(=O)N2C[C@@H](C)[C@]3(C2)[C@H](O)[C@H](OC(=O)Nc2cccs2)C[C@H]2C(=O)N(c4ccccc4)C(=O)[C@H]23)cc1	-109.1*	/	23.1µM*	/	16.4µM*	/
O=C(O)/C=C/C(=O)Nc1ccc2nccnc2c1	-1.8	14.0%	-1.1%	?	-18.5%	3.5%
CCCCC(=O)Nc1ccc(C(=O)N2CCC(C(=O)OCC)CC2)cc1	4.2	6.9%	-5.3%	10.6%	0.1%	8.6%
Cc1cccc(C)c1NC(=O)CSc1nnc(-c2ccco2)c(-c2ccco2)n1	-76.6*	20.4%	-10.8%	-6.2%	-23.2%	-3.6%
COc1cccc(/C=N/NC(=O)c2cccc([N+](=O)[O-])c2)c1OS(=O)(=O)c1ccccc1	-20.3	?	?	?	16.4µM*	-4.7%
CC(C)OCCCNC(=O)c1ccc2c(c1)N(Cc1c(F)cccc1Cl)C(=O)c1ccccc1S2	/	/	23.1µM*	/	25.9µM*	/
CN(C)c1ccc(NC(=O)CSc2nnc(-c3ccco3)c(-c3ccco3)n2)cc1	-13.6	0.9%	?	?	16.4µM*	-2.7%
Cc1ccc(C(=O)Nc2nc(-c3cc(Cl)sc3Cl)cs2)cc1	23.7	2.9%	-26.2%	9.2µM*	?	15.3%
Cc1ccc2cc(/C=N/NC(=O)c3ccc(F)cc3)c(Cl)nc2c1	0.6	-19.9%	10.3%	13.4%	-11.7%	6.9%
Cc1ccc(-c2cnc(C(O)c3ccc(C)cc3)[nH]2)cc1 (stereo not drawn)	16.6	/	-11.0%	/	-30.0%	/
Cc1c(NC(=O)/C(C#N)=C\c2cccs2)c(=O)n(-c2ccccc2)n1C	6.7	-5.9%	-15.8%	5.9%	-20.2%	-2.6%
COc1ccc(CCNC(=O)Cn2c(=O)c3sccc3n(CC(=O)Nc3cccc(C(F)(F)F)c3)c2=O)cc1OC	/	/	-11.6%	/	-7.3%	/
OCC1OC([S-])[C@H](O)C(O)C1O.[Au+] (stereo partly drawn)	/	-8.8%	/	/	/	6.31µM*
CC1(C(=O)NS(=O)(=O)Cc2ccccc2C(F)(F)F)CCN1C(=O)Cc1cccs1 (stereo not drawn)	17.7	/	?	/	-15.3%	/
COc1cccc(CN2CCC2(C)C(=O)Nc2cccc(NS(C)(=O)=O)c2)c1OC (stereo not drawn)	-5.4	/	18.4µM*	/	23.1µM*	/
O=c1cccc(-c2cccc3ccccc23)o1	-5.5	/	-5.6%	/	?	/
CCOC(=O)/C(C#N)=C/c1cc2ccccc2nc1Cl	56.3	-22.3%	2.82µM*	0.2%	3.98µM*	0.5%
COc1ccc(NC(=O)N2CC[C@@]3(CCCN(C(=O)c4c(C)noc4C)C3)C2)cc1	/	5.5%	-9.4%	/	-11.7%	-11.6%
Cc1occc1C(=O)Nc1sc2c(c1C(N)=O)CCCCC2	21.7	38.5%	?	?	?	?
COc1cn(CC(=O)Nc2ccc(F)cc2)c(CN2CCCCC2)cc1=O	/	/	3.1%	/	-19.1%	/
CCOC(=O)c1sc(NC(=O)c2cc3c(s2)CCC(C)C3)nc1C (stereo not drawn)	-4.4	0.251µM*	-11.7%	?	?	0.3%
COCCOC(=O)C1=C(C)NC(=S)NC1/C=C/c1ccccc1 (stereo not drawn)	2.9	13.2%[10 µM]	-22.0%	5.8µM*	?	0.1%
CCCCCCCNC(=O)C1(CC2CC(c3ccc(Cl)cc3)=NO2)CCN(C(=O)c2cc(OCC)c(OCC)c(OCC)c2)CC1 (stereo not drawn)	-27.7	20.2%	20.6µM*	?	10.3µM*	-10.4%
SMILES	IL1B secr inh	RORgamma inh	TDP1 cell CPT	ELG1 DNA repair	TDP1 cell noCPT	VP16 counter
OCC1(CCOc2ccccc2)CCN(Cc2ccc(OC(F)F)cc2)CC1	-90.6*	-21.5%	0.2%	?	?	-4.6%
Nc1[nH]c(=S)[nH]c(=O)c1N	/	/	2.8%	/	7.7%	/
COc1ccc(Cn2nnnc2CN(Cc2cc3cc(C)ccc3[nH]c2=O)C2CCCC2)cc1	-61.2*	35.4%	11.6µM*	?	11.2µM*	?
Cc1cc2c(=O)c(C(=O)c3ccncc3)cn(CC(=O)Nc3cccc(C)c3C)c2cc1C	/	/	-22.8%	/	-15.8%	/
Cc1ccccc1CN1C(=O)c2ccccc2C1c1nnnn1C(C)C (stereo not drawn)	-4.4	/	-22.0%	/	?	/
COc1ccc(C2=C(Nc3ccc(C)cc3C)c3ccccc3C2=O)cc1	/	/	13µM*	/	?	/
COC(=O)c1ccccc1-n1c(C)nc(=O)c(-c2ccccc2)c1C	0.8	-8.1%	4.6%	10.8%	-0.1%	-0.1%
O=C(Nc1cccc(-c2csc(Nc3ccc(Cl)cc3)n2)c1)c1ccccc1	-58.7*	17.6%	8.2µM*	?	16.4µM*	0.8%
CC1(C)CC[C@]2(C(=O)O)CC[C@]3(C)C(=CCC4[C@@]5(C)CC[C@H](O)C(C)(C)C5[C@H](O)C[C@]43C)C2C1 (stereo partly drawn)	/	-21.4%	3.3%	/	-19.6%	-10.7%
CCc1ccc(Oc2c(C(F)(F)F)oc3c(CN4CCCC(C)C4)c(O)ccc3c2=O)cc1 (stereo not drawn)	/	/	2.6%	/	6.0%	/
CCN(C[C@H]1N[C@@](Cc2ccccc2)(C(=O)OC)[C@H]2C(=O)N(Cc3ccccc3)C(=O)[C@@H]12)C(=O)C1CCCCC1	-17.7	/	?	-11.0%	13µM*	/

Screening results (PubChem BioAssay)
